# Shown are actives, neighbours in structure and some others; about 8% of the full set was active somewhere.
# SARS PLpro yeast = SARS-CoV PLP inhibition in yeast | Potency, µM (doses to about 32.9 µM), without a hit: top-dose activity, positive = growth rescue, most hits filed as activators | S. cerevisiae expressing SARS-CoV PLpro, growth rescue | AID 485353 | 0.19% of 330,000 active; calls by dose curve; also: potency is read from the fitted curve at half-maximal effect; 0% is about no effect; nearly all actives have a fitted effect of over 55% in size
# HCMV antiviral = inhibitors of human cytomegalovirus | HFF cells, HCMV-luciferase reporter, 72 h; stronger effect = lower value | activity change, negative = inhibition, % at 57.5 µM | 4.5% of 410,000 active | AID 1259415; in the data active = activity change below about -60%; inconclusive = no clear call, values can overlap the other calls; inactive = above about -39%; also: % is scaled to controls: 0 for no effect and ±100 for the full control effect
#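 Compounds were evaluated in HFFs infected with an HCMV luciferase reporter virus (MOI 1 PFU/cell). Luciferase in lysates collected 72 h post infection served as the replication measure.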
# Marburg entry inh = Marburg virus entry inhibition; AID 540276; Potency, µM (doses to about 37.8 µM), without a hit: top-dose activity change, negative = inhibition, most hits filed as inhibitors; Marburg virus pseudotyped entry inhibition, cell reporter; 1.8% of 300,000 active; calls by dose curve; tested in HEK293 cells; also: potency is read from the fitted curve at half-maximal effect; % is scaled to controls: 0 for no effect and ±100 for the full control effect
# HCV inhibitor = inhibitors of hepatitis C virus infection; Huh7.5.1 HCVcc-Cre infection, luciferase reporter, 44 h; 3.4% of 340,000 active; Potency, µM (top dose mostly 41.8 µM), inactives show at the top dose activity change, negative = inhibition, usual class: inhibitors; active = well fitted inhibition curve with a large enough effect; inconclusive = small, poorly fitted or top-dose-only effect, or another doubt; inactive = no such curve, though single readings can be large or run the other way; also: potency is read from the fitted curve at half-maximal effect; % is scaled to controls: 0 for no effect and ±100 for the full control effect
#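 HCVcc-Cre virus at an moi near 0.5 was added right after compound to cells cultured 4 h from seeding (1,000 cells/well). Luciferase activity was determined 44 h later, 15 min after substrate addition at RT.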
# FMDV inh = blocks foot and mouth disease virus; FMDV antiviral cell-based qHTS; Potency, µM (series often up to 57.9 µM), inactives show at the highest dose activity change, negative = inhibition, usual class: inhibitors; 1.2% of 410,000 active; calls by dose curve; tested in HEK293T cells; also: read-out not given here; potency is read from the fitted curve at half-maximal effect; % is scaled to controls: 0 for no effect and ±100 for the full control effect; nearly all actives have a fitted effect of over 45% in size
# LASV entry inh = inhibitors of Lassa virus binding or cell entry; Lassa virus pseudotype entry inhibition, cell reporter; Potency, µM (highest dose often 37.9 µM), for the others: at the highest dose activity change, negative = inhibition, usual class: inhibitors; 1.2% of 300,000 active; AID 540256; calls by dose curve; tested in HEK293 cells; also: potency is read from the fitted curve at half-maximal effect; % is scaled to controls: 0 for no effect and ±100 for the full control effect; nearly all actives have a fitted effect of over 50% in size
# An asterisk follows results filed as active; ? = inconclusive; · = no result given; ! = a repeat was not active; [ ] = remark or other dose.
SMILES,SARS PLpro yeast,HCMV antiviral,Marburg entry inh,HCV inhibitor,FMDV inh,LASV entry inh
Cc1ccc(NS(=O)(=O)c2ccc3c(c2)N(C)C(=O)CC(=O)N3C)cc1Cl,·,-8.9,1.1%[46.1 µM],·,58.4%,-13.6%[46.1 µM]
CCc1ccc(NC(=S)NC2CC3CCCC(C2)N3Cc2ccccc2)cc1 (centres undefined),0.5%,?,10.3µM*,10µM*,-14.8%,?
CCN(CC)c1ccc(/C=N/NC(=O)c2c[nH]c3ccccc23)cc1,-4.1%,-67.0*,3.6%,?,5.7%,11.2µM*
O=C(CCl)N1CCN(S(=O)(=O)c2ccc3c(c2)OCCCO3)CC1,10.1%,?,·,?,25.1µM*,·
C#CCN(C[C@@H]1[C@@H](OC(=O)NC2CCCC2)[C@@H](OC(=O)NC2CCCC2)Cn2c(=O)ccc(=O)n21)S(=O)(=O)c1ccc(C)cc1,·,-101.4*,·,·,?,·
O=C(NCc1ccco1)c1ccc2c(c1)N(Cc1ccccc1F)C(=O)c1ccccc1S2=O (centres undefined),·,-13.4,-3.3%[46.1 µM],·,-22.3%,-9.6%[46.1 µM]
Cn1c2ccccc2c2cc(C(=O)NNC(=O)CCl)sc21,7.7%,-20.9,?,?,15.8µM*,-18.5%
COc1ccc(CCNC(=O)Cn2cnc3scc(-c4ccccc4)c3c2=O)cc1OC,-1.2%,-101.9*,·,-18.8%,-17.7%,·
COc1ccc2c(c1)cc1c(=O)n(CC(=O)NC(C)C)nc(C)n12,·,-3.3,3.3%[46.1 µM],·,-9.2%,·
COCCCNC(=O)c1nnn2c1nc(N)c1cc(Cl)ccc12,·,-4.7,·,·,·,·
CCOC(=O)C(C(=O)NCCCN1CCOCC1)C1CCCCC1 (centres undefined),12.2%,-104.7*,-2.6%,23.5%,-0.9%,10.5%
O=C(Cc1ccc(-c2ccccc2)cc1)NCCS(=O)(=O)N1CCN(c2ccccc2)CC1,·,64.1,·,·,8.4%,-1.2%[46.1 µM]
CCC1CCCCN1C(=O)Cn1c(=O)n(CC2CCC(C(=O)NC)CC2)c(=O)c2sccc21 (centres undefined),·,2.5,·,·,-24.2%,-4.9%[46.1 µM]
CCn1c2ccccc2c2cc(NC(=O)CNCc3ccccc3OC)ccc21,0.5%,0.1,5.62µM*,?,-5.3%,?
CCOC(=O)c1c(NC(=O)c2ccc(S(=O)(=O)N(C)CC3CCCO3)cc2)sc2c1CCN(C)C2 (centres undefined),21.4%,24.8,·,12.6µM*,-13.8%,·
O=C(NCCc1ccc2c(c1)OCCO2)c1cccc(F)c1,1.5%,-73.2*,-17.7%,?,11.4%,2.3%
CCc1ccc(NC(=O)CSc2nc3c([nH]c4ccccc43)c(=O)n2-c2ccc(C)cc2)cc1,·,-96.0*,·,·,0.0%,?
COc1ccc(CN2C(=O)C(C)Oc3ccccc32)cc1 (centres undefined),-0.2%,-13.4,·,12.7%,-9.2%,·
C#CCNC(=O)C[C@@H]1C[C@@]2(C(=O)OC)CCCCC=C2N(Cc2cccc3ccccc23)C1=O,·,1.8,·,·,-24.2%,·
O=C(NC1CCCCC1)c1ccc(S(=O)(=O)NCc2ccco2)cc1,-0.8%,89.2,3.4%,12.1%,26.2%,-17.3%
COc1ccc(-c2nn(-c3ccccc3)cc2/C=N/Nc2ccc3ccccc3n2)cc1OC,-1.0%,-25.7,?,10µM*,?,?
O=C(NCCc1ccccc1)c1oc2ccccc2c1COc1ccccc1,4.7%,25.1,?,?,17.0%,8.7%
C/C(=N/NC(=O)c1ccccn1)c1ccc(O)cc1,0.9%,73.1,·,22.8%,0.0%,·
COc1cc(/C=N/Nc2nc(-c3ccc(S(=O)(=O)N(C)C)cc3)cs2)ccc1O,1.1%,-65.5*,·,?,35.5µM*,·
COc1ccc(N(CC(=O)N2CCN(c3ccc(Cl)cc3)CC2)S(=O)(=O)c2c(C)n[nH]c2C)cc1,2.1%,-72.7*,?,?,-1.2%,?
COC(=O)[C@]12CCCCC=C1N(Cc1cccc3ccccc13)C(=O)[C@H](CC(=O)NCC13CC4CC(CC(C4)C1)C3)C2,·,-85.1*,·,·,-14.2%,·
O=C(c1cc2sccc2n1Cc1ccc(F)cc1)N1CCN(c2nc3ccccc3s2)CC1,20.1%,?,3.55µM*,3.16µM*,?,-35.0%

# Assay outcomes as filed in PubChem.
